PubChem BioAssay (EPA / NIEHS)
Records with an inconclusive call do not appear. The source made the active and inactive calls. The calls were made as follows: active = hit-call score of the fitted dose curve at least 0.9, where 1 is the maximum; inconclusive = response in the unintended direction; inactive = score below 0.9.

Molecular target: chimpanzee Androgen Receptor (AR), AR (gene 747460) (UniProt O97775)
Assay: NVS_NR_cAR: NovaScreen (NVS) Nuclear Receptor Binding Assay for chimpanzee Androgen Receptor (AR) (AID 2283346);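 also: radioligand displacement from AR measured by scintillation counting in a cell-free assay; a loss of bound radioligand signal versus DMSO counts as binding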
Method in brief: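 Cell-free competition binding with insect-cell (Sf9/Sf21) extracted chimpanzee AR; scintillation signal from lysate at 72 h. Screened in duplicate at 25 uM, then concentration-response for actives; fitting relative to DMSO.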

chimpanzee Androgen Receptor (AR), AR (gene 747460), sequence (O97775 whole entry, looked up): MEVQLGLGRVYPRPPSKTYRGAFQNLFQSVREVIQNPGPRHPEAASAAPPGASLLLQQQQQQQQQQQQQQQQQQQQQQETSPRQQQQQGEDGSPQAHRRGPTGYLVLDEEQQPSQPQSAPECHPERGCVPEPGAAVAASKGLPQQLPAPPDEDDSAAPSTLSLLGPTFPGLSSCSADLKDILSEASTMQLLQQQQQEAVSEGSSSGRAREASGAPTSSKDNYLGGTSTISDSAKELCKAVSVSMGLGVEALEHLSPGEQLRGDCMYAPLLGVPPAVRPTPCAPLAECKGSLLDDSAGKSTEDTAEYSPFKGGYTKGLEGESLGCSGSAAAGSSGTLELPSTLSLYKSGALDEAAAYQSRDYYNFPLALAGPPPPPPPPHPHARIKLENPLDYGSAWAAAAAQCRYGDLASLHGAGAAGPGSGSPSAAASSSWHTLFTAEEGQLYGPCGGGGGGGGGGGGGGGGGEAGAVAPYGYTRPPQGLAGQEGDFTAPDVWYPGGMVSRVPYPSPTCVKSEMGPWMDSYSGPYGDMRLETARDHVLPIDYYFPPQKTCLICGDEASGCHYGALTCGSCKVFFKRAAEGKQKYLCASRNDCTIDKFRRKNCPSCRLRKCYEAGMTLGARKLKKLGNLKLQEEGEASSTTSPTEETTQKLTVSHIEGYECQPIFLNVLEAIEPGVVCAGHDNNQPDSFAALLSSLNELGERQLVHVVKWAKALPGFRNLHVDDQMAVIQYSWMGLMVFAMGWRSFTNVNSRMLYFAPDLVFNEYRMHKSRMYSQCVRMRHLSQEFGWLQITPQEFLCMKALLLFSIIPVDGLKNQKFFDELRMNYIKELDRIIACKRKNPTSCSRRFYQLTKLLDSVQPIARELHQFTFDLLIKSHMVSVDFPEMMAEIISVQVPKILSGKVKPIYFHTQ

Row | Structure (SMILES) | AC50 | outcome
1 | CS(=O)(=O)c1ccc(C(=O)C2C(=O)CCCC2=O)c([N+](=O)[O-])c1 | 17.6 µM (active) | 
2 | COP(=S)(OC)Oc1ccc([N+](=O)[O-])c(C)c1 | 5.29 µM (active) | 
3 | CC(C)(C)C(=O)C(Oc1ccc(Cl)cc1)n1cncn1 (stereo not given) | 19.6 µM (active) | 
4 | CCCCOCN(C(=O)CCl)c1c(CC)cccc1CC |  | inactive
5 | COC(=O)N(C(=O)N1CO[C@@]2(C(=O)OC)Cc3cc(Cl)ccc3C2=N1)c1ccc(OC(F)(F)F)cc1 |  | inactive
